Results taken from PubChem BioAssay (Tox21).
Inconclusive results are not listed. Where a call stands in place of a potency, no number is given. A number with no mark means an inactive call. Activity calls are given as the source filed them. Calls come from the whole dose curve.

molecular target: Thyrotropin receptor (Homo sapiens) (UniProt P16473); experiment: qHTS assay to identify small molecule antagonists of the thyroid stimulating hormone receptor (TSHR) signaling pathway (AID 1259385); settings: TSHR-HEK293 cAMP HTRF, TSH-stimulated antagonist mode; series mostly up to 92.4 µM; note: nearly all actives have a fitted effect of over 20% in size
Sequence (P16473 whole entry, looked up): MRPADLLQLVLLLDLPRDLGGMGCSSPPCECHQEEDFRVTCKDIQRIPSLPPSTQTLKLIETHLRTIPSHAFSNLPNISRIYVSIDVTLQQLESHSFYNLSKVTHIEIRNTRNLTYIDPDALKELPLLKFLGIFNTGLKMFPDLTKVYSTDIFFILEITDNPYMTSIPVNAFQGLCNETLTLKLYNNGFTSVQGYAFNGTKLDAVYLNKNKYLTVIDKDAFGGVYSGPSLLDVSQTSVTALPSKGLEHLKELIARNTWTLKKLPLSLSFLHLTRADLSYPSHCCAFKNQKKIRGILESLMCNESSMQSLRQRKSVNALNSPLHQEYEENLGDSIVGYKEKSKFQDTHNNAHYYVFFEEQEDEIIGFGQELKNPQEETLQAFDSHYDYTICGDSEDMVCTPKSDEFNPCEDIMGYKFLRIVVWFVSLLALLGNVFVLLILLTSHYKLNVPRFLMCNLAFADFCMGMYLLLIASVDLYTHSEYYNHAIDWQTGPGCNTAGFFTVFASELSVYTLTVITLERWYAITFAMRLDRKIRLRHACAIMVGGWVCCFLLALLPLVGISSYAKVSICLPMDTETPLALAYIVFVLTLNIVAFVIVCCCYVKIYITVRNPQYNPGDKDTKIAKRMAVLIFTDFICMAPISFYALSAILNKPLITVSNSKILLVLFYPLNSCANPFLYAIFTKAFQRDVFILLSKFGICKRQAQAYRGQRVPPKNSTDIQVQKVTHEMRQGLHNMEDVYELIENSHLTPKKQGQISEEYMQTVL
Description: U.S. Tox21 Program National Center for Advancing Translational Sciences [NCATS] NIH Chemical Genomics Center [NCGC] U.S. Environmental Protection Agency [EPA] National Institutes of Environmental Health Sciences [NIEHS] National Toxicology Program [NTP] U.S. Food and Drug Administration [FDA] Tox21 Assay Overview: TSHR is the receptor for thyrotropin (thyroid stimulating hormone or TSH), a member of the glycoprotein hormone family. TSH is released by the anterior pituitary gland and is the main regulator of thyroid gland growth and development. Upon binding circulating thyrotropin, a G-protein signal cascade activates adenylyl cyclase and […] cAMP concentration is increased. cAMP is a key second messenger involved extensively in cellular signal transduction pathways associated with the majority of G-protein coupled receptors (GPCRs). The activation of these GPCRs by neurotransmitters, lipids, nucleotides, peptides and hormones results in the activation or the inhibition of plasma membrane-bound adenylate cyclase through heterotrimeric G-proteins. A cell-based TSHR assay can be used to screen chemical compounds that modulate TSHR either in agonist or antagonist mode.
Tox21 Assay Protocol Summary: TSHR-Hek293 cells were dispensed at 800 cells/4uL/well in 1536-well white plates using a Multidrop dispenser. After the assay plates were incubated at a 37C/5% CO2 incubator for 18 hrs, 23 nL of compounds dissolved in DMSO, positive controls or DMSO only was transferred to the assay plate by a pin tool, followed by 1 ul medium containing Ro20-1724. For the antagonist mode screening, 1 uL of TSH was added on the top of the cell/compound mixtures to achieve a final agonist concentration of 1.5 ng/mL. After 30 min of incubation at room temperature, 2.5 ul/well of cAMP-d2 and 2.5 ul/well of anti-cAMP-cryptate were added respectively into the assay plates using a Flying Reagent Dispenser. The plates were incubated at room temperature for 1 hr. The fluorescence intensity in the plates was measured using an Envision plate reader. Each test compound was measured at 15 concentrations and in triplicates.
Potency is the fitted concentration of half-maximal effect.

| SMILES | Potency | activity change, negative = inhibition |
| --- | --- | --- |
| COC(=O)[C@H]1[C@H]2C[C@@H]3c4[nH]c5cc(OC)ccc5c4CCN3C[C@H]2C[C@@H](OC(=O)COc2ccc(OC)cc2)[C@@H]1OC | inactive |  |
| c1ccc(CCCc2ccccn2)cc1 | inactive |  |
| Nc1cc(C(Cl)=C(Cl)Cl)c(S(N)(=O)=O)cc1S(N)(=O)=O | inactive |  |
| Cc1ccccc1Br | inactive |  |
| C=CCOCC(O)CS(=O)(=O)O (stereo not given) | inactive |  |
| N#CCN(CC#N)CCN(CC#N)CC#N | inactive |  |
| CC1(C)SC(C)(C)SC(C)(C)S1 | inactive |  |
| CC(C)COC(=O)c1ccccc1O | inactive |  |
| CCN1CCN(c2cc3c(cc2F)c(=O)c(C(=O)O)cn3C2CC2)CC1 | inactive |  |
| FC(F)(F)C(F)(F)C(F)(F)C(F)(F)C(F)(F)C(F)(F)C(F)(F)C(F)(F)C(F)(F)C(F)(F)F |  | -3.91% [at 8.39 µM] |
| CO | inactive |  |
| CCN(CC)S(=O)(=O)c1ccc(C(=O)O)cc1 | inactive |  |
| N[C@@H](CS)C(=O)O | inactive |  |
| CCCC(C)C(=O)O (stereo not given) | inactive |  |
| COC(=O)C1=C(C)NC(C)=C(C(=O)OCC(C)=O)C1c1ccccc1[N+](=O)[O-] (stereo not given) | inactive |  |
| CC(C)=CC(=O)O | inactive |  |
| Nc1nc2c(ncn2CCC(CO)CO)c(=O)[nH]1 | inactive |  |
| CC12CCC(CC1=O)C2(C)C (stereo not given) | inactive |  |
| COC(C(=O)O)c1ccccc1 (stereo not given) | inactive |  |
| CCC(=O)Nc1cccc(N)c1 | inactive |  |

| SMILES | Potency | activity change, negative = inhibition |
| --- | --- | --- |
| c1cc(CN2CCCCC2)cc(OCCCNc2nc3ccccc3s2)c1 | 29.8 µM (active) |  |
| CCCCCCCCCCC1CO1 (stereo not given) | inactive |  |
| NC(=O)CCCCC1CCSS1 (stereo not given) | inactive |  |
| COc1ccc(NC(C)=O)cc1 | inactive |  |
| C=C(C)C(=O)OCCC(C)OC(=O)C(=C)C (stereo not given) | inactive |  |
| CC(C)N1C(=O)c2ccccc2C1=O | inactive |  |
| O=C(O)c1ccccc1S | inactive |  |
| COC(=O)CCCC(=O)O | inactive |  |
| NC(N)=NS(=O)(=O)c1ccc(N)cc1 | inactive |  |
| CC1=CC(=O)CCC1 | inactive |  |
| CCCCCCOC(=O)CC(CC(=O)OCCCCCC)(OC(=O)CCC)C(=O)OCCCCCC | inactive |  |
| C#CC(O)CCCCC (stereo not given) | inactive |  |
| CCCCCCCCCCCCCCCCCC(=O)OCCCCCCCCCCCCCC(C)C | inactive |  |
| Cc1onc(-c2ccccc2)c1-c1ccc(S(N)(=O)=O)cc1 | inactive |  |
| CN(C)N=Nc1ccccc1 | inactive |  |
| C=CC(=O)OCCCCCC | inactive |  |
| Oc1ccc2c(c1)OC[C@@H](N1CCC(O)(c3ccc(F)cc3)CC1)[C@H]2O | inactive |  |
| C[C@H](O)C(=O)Nc1c(I)c(C(=O)NC(CO)CO)c(I)c(C(=O)NC(CO)CO)c1I | inactive |  |
| C=CCOc1nc(OCC=C)nc(OCC=C)n1 | inactive |  |
| CCc1cc(S(=O)(=O)O)c2cc(C(C)C)cccc1-2 | inactive |  |
